The subject of assay [1] is Human papillomavirus type 1a protein E7 (residues 44-93). Briefly: HPV1a E7 fragment binders on microarrays, primary screen, biochemical, small-molecule microarray, residues 44-93, 635 nm fluorescence (AID 1108).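 Note: E7 fragment applied at 1 µg/mL in TBST for 1 h at 4 C; score combines spot fluorescence with its signal to noise ratio.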 The conditions noted are these: small-molecule microarray binding, fluorescence 635 nm; higher = more signal.
A short description of assay [2]: modulators of HCV replicon luciferase signal, primary screen, HCV replication inhibitor project, Huh7 cells, luciferase reporter (AID 1109).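 Note: huh7 hepatoma cells harbouring a luciferase neomycin HCV replicon reporter; luciferase luminescence as measure of HCV replicon replication; test concentration not given here.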 As to conditions: 48 h, higher = more signal. A general note: Replicon systems follow genome replication, usually without infectious particles.
Assay [3] deals with Left-right determination factor 2 (Homo sapiens) (UniProt O00292). Nature of the assay: LEFTY2 binders on small-molecule microarrays, primary screen, biochemical, small-molecule microarray, 635 nm fluorescence scan (AID 1110). As to conditions: LEFTY2 binding, higher = more signal.
Sequence of Left-right determination factor 2 (Homo sapiens) (O00292 whole entry, looked up): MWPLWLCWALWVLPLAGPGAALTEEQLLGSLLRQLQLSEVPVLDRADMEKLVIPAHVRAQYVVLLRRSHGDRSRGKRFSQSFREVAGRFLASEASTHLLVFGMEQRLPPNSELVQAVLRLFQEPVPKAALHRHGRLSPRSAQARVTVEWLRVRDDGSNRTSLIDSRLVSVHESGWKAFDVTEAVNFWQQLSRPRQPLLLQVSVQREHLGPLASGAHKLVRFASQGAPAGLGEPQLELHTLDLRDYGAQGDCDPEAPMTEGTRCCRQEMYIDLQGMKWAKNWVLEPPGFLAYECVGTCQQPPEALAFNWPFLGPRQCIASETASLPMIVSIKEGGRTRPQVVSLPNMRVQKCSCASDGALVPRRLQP
Assay [4] concerns the target Calmodulin-1 (Homo sapiens) (UniProt P0DP23). Nature of the assay: CALM1 binders on microarrays, EGTA buffer, profiling panel, biochemical, small-molecule microarray, Cy5-labelled CALM1 (AID 1111).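 Note: labelled calmodulin applied in Tris saline Tween buffer holding calcium plus EGTA and DTT.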 As to conditions: Cy5-CALM1 binding fluorescence, higher = more signal.
The target is the same in assay [5]. Nature of the assay: calcium-bound CALM1 binders on microarrays, profiling panel, artefact control for SMM control-protein annotation, biochemical, small-molecule microarray, Cy5-labelled CALM1, plus calcium (AID 1112).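 Note: score merges spot fluorescence with signal to noise from triplicate slides.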 The conditions noted are these: Cy5-CALM1 binding fluorescence, higher = more signal.
Assay [6] is described as follows: small-molecule microarray binders of probe aWnt5a, primary screen, biochemical, biotinylated probe, 635/667 nm fluorescence (AID 1113).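 Note: score merges 667 nm fluorescence intensity with signal-to-noise per printed feature.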 As to conditions: higher = more signal.
The nature of assay [7]: small-molecule microarray binders of probe aShh, primary screen, biochemical, biotinylated probe, 635/667 nm fluorescence (AID 1114).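 Note: probe is biotin-labelled aShh protein from a stem cell growth factor screen; measures binding of labelled protein to compounds printed on the slide; score merges feature fluorescence at 667 nm with signal-to-noise.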 The conditions noted are these: higher = more signal.
Assay [8] can be described thus: small-molecule microarray binders of probe aNog, primary screen, biochemical, biotinylated probe, 635/667 nm fluorescence (AID 1115).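 Note: probe is biotinylated aNog protein used at 0.15 µg/mL for 1 h at 4 C; z-score combines 667 nm fluorescence of each spot with its signal to noise.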 The conditions noted are these: higher = more signal.
Assay [9] has as its target Torsin-1A-interacting protein 1 (Homo sapiens) (UniProt Q5JTV8). Briefly: LAP1 binders from COS7 cell lysate, primary screen, small-molecule microarray, 635/667 nm fluorescence (AID 1116). As to conditions: COS7-hLAP1 lysate binding, 635 nm fluorescence, higher = more signal.
Assay [10] has as its target Alpha-bungarotoxin (Bungarus multicinctus) (UniProt P60615). Nature of the assay: alpha-bungarotoxin binders on microarray, profiling panel, artefact control for SMM control protein annotation, biochemical, small-molecule microarray, Alexa647 label, 635/667 nm fluorescence (AID 1117). The conditions noted are these: alpha-BTX-A647 binding fluorescence, higher = more signal.

Assay [11] addresses Albumin (Bos taurus) (UniProt P02769). Nature of the assay: bovine serum albumin binders on microarray, profiling panel, artefact control for SMM control protein annotation, biochemical, small-molecule microarray, Alexa647 label, 635/667 nm fluorescence (AID 1118).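 Note: score merges 667 nm emission intensity and signal-to-noise per printed compound spot.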 As to conditions: BSA-A647 binding, fluorescence 635 nm, higher = more signal.
Assay [12] is described as follows: small-molecule microarray binders of probe aXIP, primary screen, biochemical, NeuroSMM set, 635/667 nm fluorescence (AID 1119).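 Note: probe is the protein aXip251-270 applied at 1 µg/mL to compound-printed slides; binding of probe to printed compounds measured as 667 nm fluorescence plus signal to noise.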 As to conditions: higher = more signal, called active from +8 up or from −8 down.
The nature of assay [13]: small-molecule binders of probe aNOTCH3, primary screen, biochemical, small-molecule microarray, 635/667 nm fluorescence (AID 1120).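 Note: probe is a biotin-tagged antibody raised against NOTCH3 rather than NOTCH3 protein; score merges spot fluorescence near 667 nm with spot signal to noise.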 As to conditions: higher = more signal.
The nature of assay [14]: small-molecule binders of probe aNOTCH2, primary screen, biochemical, small-molecule microarray, 635/667 nm fluorescence (AID 1121).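 Note: score merges feature fluorescence read at 667 nm with its signal to noise.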 As to conditions: higher = more signal.
Assay [15] concerns the target Carbonic anhydrase 2 (Homo sapiens) (UniProt P00918). Briefly: CAII small-molecule binders, profiling panel, biochemical, small-molecule microarray, Alexa647-labelled CAII (AID 1122). The conditions noted are these: CAII-A647 binding fluorescence, higher = more signal.
A short description of assay [16]: COS7 lysate on small-molecule microarray, probe aHis, 635 nm (AID 1123).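 Note: z-score combines 667nm fluorescence intensity with signal-to-noise per printed compound spot.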 As to conditions: COS7 cell lysate, fluorescence, higher = more signal.
A short description of assay [17]: compound binding in COS7 lysate, probe aLAP1, primary screen, cell lysate, small-molecule microarray (AID 1124).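 Note: lysate comes from COS7 cells expressing LAP1 and is applied at 0.3 µg/mL; score merges spot fluorescence near 667 nm with signal-to-noise over triplicate slides.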 The conditions noted are these: probe aLAP1, fluorescence, higher = more signal.
Assay [18] deals with Sam68 (KHDRBS1). Nature of the assay: Sam68 small-molecule binders, primary screen, biochemical, small-molecule microarray, 635 nm fluorescence (AID 1125).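 Note: score merges 667 nm channel intensity with signal to noise over triplicate slides.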 The conditions noted are these: small-molecule microarray binding, higher = more signal.
Assay [19] concerns Chordin-like protein 2 (CHRDL2). Briefly: CHRDL2 small-molecule binders, primary screen, biochemical, small-molecule microarray, 635 nm fluorescence (AID 1126).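 Note: printed compound slides probed with Chrdl2 protein at 4 µg/mL for 1 h at 4 C; score merges 667 nm emission intensity with signal to noise over three replicate slides.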 The conditions noted are these: small-molecule microarray binding, fluorescence 635 nm; higher = more signal.
For assay [20], the target named is Concanavalin-A (Canavalia ensiformis) (UniProt P02866). Nature of the assay: ConA small-molecule binders, primary screen, artefact control for SMM control protein annotation, biochemical, small-molecule microarray, Alexa647 label, 635 nm (AID 1127).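 Note: z combines 667 nm emission intensity with signal-to-noise across three replicate slides.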 The conditions noted are these: ConA-A647 binding fluorescence, higher = more signal.
Sequence of Concanavalin-A (Canavalia ensiformis) (P02866 whole entry, looked up): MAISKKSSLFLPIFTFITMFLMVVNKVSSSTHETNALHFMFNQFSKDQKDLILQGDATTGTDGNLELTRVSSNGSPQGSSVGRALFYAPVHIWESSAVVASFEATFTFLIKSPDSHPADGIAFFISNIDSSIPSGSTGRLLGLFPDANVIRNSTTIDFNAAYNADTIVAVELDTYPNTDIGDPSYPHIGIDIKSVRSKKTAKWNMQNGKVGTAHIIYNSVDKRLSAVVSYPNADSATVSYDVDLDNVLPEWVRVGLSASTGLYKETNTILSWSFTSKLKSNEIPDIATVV

Activity calls are given as the source filed them.

Sequence of Alpha-bungarotoxin (Bungarus multicinctus) (P60615 whole entry, looked up): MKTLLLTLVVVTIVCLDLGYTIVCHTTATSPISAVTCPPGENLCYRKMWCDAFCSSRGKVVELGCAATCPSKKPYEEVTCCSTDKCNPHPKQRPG
Sequence of Torsin-1A-interacting protein 1 (Homo sapiens) (Q5JTV8 whole entry, looked up): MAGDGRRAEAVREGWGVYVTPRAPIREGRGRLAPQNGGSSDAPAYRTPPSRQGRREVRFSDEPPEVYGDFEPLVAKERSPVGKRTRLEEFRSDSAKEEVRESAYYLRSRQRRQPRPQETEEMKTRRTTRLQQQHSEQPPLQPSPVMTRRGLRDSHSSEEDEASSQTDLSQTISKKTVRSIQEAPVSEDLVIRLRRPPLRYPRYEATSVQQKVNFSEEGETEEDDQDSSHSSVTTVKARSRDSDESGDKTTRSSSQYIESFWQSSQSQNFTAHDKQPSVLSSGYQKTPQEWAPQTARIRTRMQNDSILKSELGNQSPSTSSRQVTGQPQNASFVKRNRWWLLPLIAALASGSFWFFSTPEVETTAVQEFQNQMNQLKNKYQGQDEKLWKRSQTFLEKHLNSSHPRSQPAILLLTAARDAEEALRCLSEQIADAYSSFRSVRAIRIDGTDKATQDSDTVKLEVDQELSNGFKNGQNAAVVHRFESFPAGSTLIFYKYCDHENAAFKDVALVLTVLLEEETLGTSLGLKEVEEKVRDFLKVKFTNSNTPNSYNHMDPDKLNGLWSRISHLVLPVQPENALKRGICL
Sequence of Albumin (Bos taurus) (P02769 whole entry, looked up): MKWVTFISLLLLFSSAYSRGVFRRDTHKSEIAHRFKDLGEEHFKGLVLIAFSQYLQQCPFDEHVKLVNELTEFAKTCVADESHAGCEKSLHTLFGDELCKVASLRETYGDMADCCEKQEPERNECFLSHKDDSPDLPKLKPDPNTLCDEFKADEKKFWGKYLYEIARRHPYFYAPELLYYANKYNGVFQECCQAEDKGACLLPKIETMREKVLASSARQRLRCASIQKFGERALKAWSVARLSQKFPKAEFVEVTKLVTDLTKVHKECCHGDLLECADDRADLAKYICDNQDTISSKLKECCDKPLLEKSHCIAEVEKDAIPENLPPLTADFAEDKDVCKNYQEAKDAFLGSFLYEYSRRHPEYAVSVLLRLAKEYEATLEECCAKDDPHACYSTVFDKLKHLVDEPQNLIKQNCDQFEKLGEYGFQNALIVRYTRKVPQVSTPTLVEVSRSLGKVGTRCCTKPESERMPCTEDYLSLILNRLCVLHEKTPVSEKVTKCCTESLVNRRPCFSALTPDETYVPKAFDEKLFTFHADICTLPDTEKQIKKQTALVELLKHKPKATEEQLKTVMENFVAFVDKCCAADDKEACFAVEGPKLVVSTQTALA

As to `C=C(C)[C@@H]1CC=C(C(O)C2C=CC3C(=O)N(C4CCCCC4)C(=O)C3N2Nc2ccc(OC)cc2)CC1` (stereo not given in full), the composite z-score in [1] is 1.39; in assay [3], 0.3; in [4], 1.5; in assay [5], 0.417; in assay [6], -0.0738; in [7], -0.1. Besides, the composite z-score in assay [8] is -0.368; in [9], 0.477; in assay [10] it was 1.3; in [11], 0.902; in [13], 0.323; in assay [14] it was -0.141. Moreover, the composite z-score in assay [15] amounted to 0.59; in assay [16] it was 2.54; in [17], 0.273; in assay [18], 1.29; in assay [19] it was 0.0811; in assay [20], 1.09. Further, in assay [2], the z-score is -1.19. Moreover, the composite Z-score in assay [12] was 0.494 (inactive).
As for `[N-]=[N+]=Nc1ccccc1C[C@]1(C(=O)NCCN2CCOCC2)N=C(c2ccc(OCCCO)cc2)O[C@H]1c1ccccc1N=[N+]=[N-]`, the composite z-score was 1.12 in assay [1]; 0.863 in assay [3]; 1.1 in assay [4]; -0.198 in assay [5]; 0.136 in assay [6]; -0.138 in assay [7]. The composite z-score is 1.85 in [8]; 1.51 in [9]; 1.12 in assay [10]; 0.892 in assay [11]; 0.505 in assay [13]; 0.141 in assay [14]. The composite z-score was 0.584 in [15]; 2.84 in [16]; 0.505 in [17]; 1.29 in assay [18]; 0.415 in [19]; 1.15 in [20]. This compound also yielded a z-score in [2] of -2.49. Besides, the composite Z-score in [12] was 0.241 (inactive).
Regarding `CC(C)(C)OC(=O)CC[C@@]1(C(=O)N2CCCCC2)N=C(c2ccc(OCCCO)cc2)O[C@@H]1c1ccccc1CN=[N+]=[N-]`, the composite z-score in [1] was 1.46; in assay [3] it was 0.0083; in assay [4], 1.88; in assay [5], 0.709; in assay [6], 0.0629; in assay [7], 0.199. Moreover, the composite z-score in [8] is -0.685; in assay [9], 2.04; in [10], 2.27; in assay [11], 1.03; in [13], 0.359; in assay [14] it was 0.13. The composite z-score in [15] was 0.597; in assay [16], 2.99; in assay [17] it was 0.639; in [18], 1.29; in [19], -0.813; in assay [20], 1.18. The z-score in [2] was -2.36. In addition, the composite Z-score in [12] was 0.18 (inactive).
For the compound `COc1ccc([Si](C)(C)[C@H]2[C@H](CC(=O)N3CCC[C@H]3CO)O[C@@]3(C(=O)N(Cc4ccc(N5C(=O)c6cccc7cccc5c67)cc4)c4ccccc43)[C@@H]2C)cc1`, the composite z-score in [1] was 1.14; in assay [3], 0.758; in assay [4] it was 0.325; in assay [5], -0.544; in assay [6], -0.0944; in [7], 0.151. Further, the composite z-score was 0.473 in [8]; 0.585 in assay [9]; 2.05 in assay [10]; 0.121 in assay [11]; 0.171 in [13]; -0.146 in [14]. The composite z-score worked out at 0.409 in assay [15]; 1.23 in assay [16]; 0.206 in [17]; 1.29 in assay [18]; 0.634 in assay [19]; 1.13 in [20]. The compound further registered a z-score in assay [2] of -1.96. In addition, the composite Z-score in [12] is 0.829 (inactive).
`COc1ccc(C#Cc2ccc3c(c2)[C@]2(C(=O)N3)[C@H](C(N)=O)[C@H]3C(=O)O[C@H](c4ccccc4)[C@H](c4ccccc4)N3[C@@H]2c2ccc(O)cc2)cc1`: the composite z-score in assay [1] is 1.48; in assay [3] it was 0.422; in assay [4], 0.539; in assay [5], 0.686; in [6] it was -0.12; in assay [7] it was -0.0904. The composite z-score in assay [8] was -0.215; in assay [9] it was 1.09; in [10], 1.05; in assay [11], 0.49; in assay [13], -0.0947; in assay [14], -0.148. The composite z-score in [15] was 0.414; in [16], 2.27; in [17], 0.211; in assay [18], 0.902; in assay [19] it was -0.0806; in assay [20] it was 0.985. The compound also yielded a z-score in [2] of -2.51. In addition, the composite Z-score in assay [12] is 0.312 (inactive).

The record behind these values is PubChem BioAssay.
